MbtI inh – MbtI salicylate synthase inhibitors, primary screen, biochemical, fluorescence intensity; P9WFX0; purified MbtI enzyme, fluorescence intensity read-out; inhibition, % (test concentration not listed); 0.89% of 100,000 active; AID 493033, 2011; in the data active means inhibition mostly above about 56%, no sharp cut-off; inactive means mostly below about 77%
Target sequence (P9WFX0 whole entry, looked up): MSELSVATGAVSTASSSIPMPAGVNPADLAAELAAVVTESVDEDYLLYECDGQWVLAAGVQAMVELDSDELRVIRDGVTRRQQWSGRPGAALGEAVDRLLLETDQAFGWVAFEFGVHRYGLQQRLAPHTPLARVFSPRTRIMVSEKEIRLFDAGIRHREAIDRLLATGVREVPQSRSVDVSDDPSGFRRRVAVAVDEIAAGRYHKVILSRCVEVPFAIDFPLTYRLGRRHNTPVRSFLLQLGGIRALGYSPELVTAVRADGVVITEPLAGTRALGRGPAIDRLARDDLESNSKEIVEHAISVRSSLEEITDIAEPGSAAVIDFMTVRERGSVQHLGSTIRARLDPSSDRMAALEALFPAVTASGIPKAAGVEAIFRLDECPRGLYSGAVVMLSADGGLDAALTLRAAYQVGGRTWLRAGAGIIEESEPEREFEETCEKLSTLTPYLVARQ
PV pol inh – poliovirus RdRp elongation inhibitors, primary screen, biochemical, fluorescence polarization, total intensity; Genome polyprotein (Poliovirus type 1 (strain Mahoney)), P03300; 0.66% of 150,000 active; poliovirus polymerase elongation; hits give low values; % elongation, % (compound at 16.7 µg/mL); in the data active means % elongation below about 90%
MenB inh – M. tuberculosis MenB inhibitors, primary screen, biochemical, absorbance. inhibition, % (concentration not given with the values). 0.43% of 100,000 active. 1,4-dihydroxy-2-naphthoyl-CoA synthase (Mycobacterium tuberculosis (strain ATCC 25618 / …. MenB enzyme assay, absorbance read-out; in the data active means inhibition above about 21%, passing the limit was not always enough
An asterisk follows results filed as active; / = no result shown. This is a sample that favours compounds with a hit; in the whole collection about 1.4% have one here.

SMILES | MbtI inh | PV pol inh | MenB inh
O=C1CNCC(=O)N1CCc1ccccc1 | 2 | 100 | 6
O=P(CN(Cc1cccs1)CC1CCCO1)(c1ccccc1)c1ccccc1 (configuration not stated) | 3 | 100 | 1
CN(C)S(=O)(=O)c1ccc2oc(=S)[nH]c2c1 | 77 | 88* | -30
CSC(=S)N(c1ccccc1)c1ccccc1 | -7 | 102 | /
CC(=O)Oc1c(Cc2ccccc2)c(=O)oc2ccccc12 | -23 | 101 | -11
CN=Cc1cc(-c2ccccc2)oc1S | 53 | 101 | -155
O=S(=O)(c1ccc2oc(=S)n(CN3CCOCC3)c2c1)N1CCOCC1 | 77 | 62* | -2
COc1ccc2cc([C@H](C)C(=O)O)ccc2c1 | -1 | 99 | -7
O=C(Cn1cc(SCc2ccc(C(F)(F)F)cc2)c2ccccc21)N1CCCCC1 | / | 44* | /
N#CSCC(=O)c1cccs1 | / | 85* | -22
COc1ccc(C(=O)Nc2ccc(S(=O)(=O)N3CCCCC3c3cccnc3)cc2)cc1OC (configuration not stated) | 6 | 100 | -20
O=c1cc(CN2CCc3ccccc32)occ1OCc1ccc(Cl)cc1 | 10 | 105 | -31
CC(C)(C)NCc1ccc(-c2ccccc2)o1 | 8 | 100 | 12
Cc1ccc(/C=C2/NC(=O)N(Cc3ccc(Br)cc3)C2=O)o1 | 63 | 102 | -26
O=C(c1c(F)cccc1F)N1CCCC1 | -4 | 102 | 19
Cc1cc(C)c(S(=O)(=O)/N=C2\SCCN2S(=O)(=O)c2c(C)cc(C)cc2C)c(C)c1 | 0 | 101 | -19
CCOc1ccccc1-c1n[nH]c(=S)n1N | 90 | 83* | -7
O=c1c2sccc2[nH]c(=S)n1CC1CCCO1 (configuration not stated) | 27 | 100 | -2
CC(C)(C)c1nc(N2CCN(C(=O)c3ccco3)CC2)c2nnn(Cc3ccccc3Cl)c2n1 | 23 | 103 | 24*
CCCCNS(=O)(=O)c1ccc(Cl)cc1 | -1 | 103 | -25
Cc1ccc2cc(C#N)c(N3CCCN(C(=O)C4CCCCC4)CC3)nc2c1 | 4 | 99 | 17
CCN(CCCNC(=O)c1cc2c(=O)[nH]c3ccc(C)cc3c2s1)Cc1ccccc1 | / | 87* | /
O=C1CCCC2=C1C(c1cccs1)C1C(=O)c3ccccc3C1=N2 (configuration not stated) | / | 72* | -15
NC(CC(=O)O)c1ccc2c(c1)OCO2 (configuration not stated) | -8 | 100 | 15
CC1=NN(c2ccccc2)C(=O)/C1=C/c1ccc(-c2ccccc2)o1 | 1 | 99 | 7
SMILES | MbtI inh | PV pol inh | MenB inh
O=C(O)C1C2CCC(CC2)C1C(=O)NCc1ccccc1 (configuration not stated) | 1 | 97 | -3
N#CCc1nc(-c2ccc(C(F)(F)F)cc2)n[nH]1 | 46 | 102 | -13
CCS(=O)(=O)c1ccc2oc(=S)[nH]c2c1 | 32 | 105 | 10
CCc1c(C)sc(NC(=O)/C=C/c2cccs2)c1C(=O)OC | -18 | 100 | -42
CCc1ccc(NC(=O)Cn2c(=O)n(C(C)C)c(=O)c3oc4ccccc4c32)cc1 | -17 | 103 | -12
CCOC(OCC)n1c(=S)n(C(OCC)OCC)c2ccccc21 | 94* | 83* | -17
O=C(CSc1cccc[n+]1[O-])c1cccs1 | 98* | 100 | /
Oc1ccc(NCc2ccc(Br)cc2)cc1 | 20 | 102 | 5
c1ccc2oc(SCCSc3nc4ccccc4o3)nc2c1 | / | 106 | -1
Cc1cc(C)c(C#N)c(N2CCCC2)n1 | -56 | 100 | 8
Cn1cccc1/C=C/C(=O)O | 11 | 76* | -21
COC(=O)c1cccc(NC(=O)NC(C)(C)C)c1 | -3 | 101 | 15
N#CC1=C(N)SC(N)=C(C#N)C1c1ccc(O)cc1 | 83* | 92 | -174
CCOc1ccccc1C(=O)NCC(=O)O | 1 | 102 | /
FC(F)(F)c1cc(-c2ccc3c(c2)OCO3)nc(=S)[nH]1 | -143 | 102 | 34*
CN(C)S(=O)(=O)c1cccc(C(=O)N=C=S)c1 | 96* | 70* | -67
CC(=O)Nc1sc(=Nc2ccc(C)c(C)c2)n(C(C)=O)c1-c1ccc2c(c1)OCO2 | 0 | 101 | -44
CC1(C)C(=O)N(c2ccccc2F)C(=O)c2ccccc21 | -9 | 100 | 0
CC(NC(=O)c1cc(=O)[nH]c2ccc(S(=O)(=O)N3CCOCC3)cc12)C12CC3CC(CC(C3)C1)C2 (configuration not stated) | 11 | -9.0* | -13
CCN(CC(=O)Nc1ccc2c(c1)CCC2)CC(=O)Nc1ccc2c(c1)OCCO2 | 0 | 108 | -34
O=C1C=CC(=O)N1c1ccc(F)c(Cl)c1 | 93* | 101 | /
Oc1c(C(c2cccs2)N2CCCCC2)ccc2cccnc12 (configuration not stated) | 97* | 135 | -76
CCN(CC)CCNC(=O)c1cc2c(-c3cccc(OC)c3)nn(C)c2s1 | / | 83* | /
Cc1cc(C(=O)N/N=C2\C(=O)c3cccc4cccc2c34)c(C)o1 | 4 | 102 | -35
CCOC(=O)Cn1nc(C(F)(F)F)cc1C | / | 104 | -7
SMILES | MbtI inh | PV pol inh | MenB inh
CCOC(=O)C(Sc1nc2c(c(=O)[nH]1)CCCC2)c1ccccc1 (configuration not stated) | 74* | / | -10
C1CCCC(NCCCN2CCOCC2)CC1 | -14 | 101 | -28
COC(=O)c1cc(-c2ccccc2)sc1NC(=O)C1CCCO1 (configuration not stated) | / | 85* | -33
S=C(c1cccc(OCc2ccccc2)c1)N1CCCCC1 | 73* | 94 | -34
Cc1ccc(CC(C#N)Sc2nnc(C)n2Cc2ccccc2)cc1 (configuration not stated) | -2 | 107 | -6
CCn1c(=O)c2cc(C(=O)N(Cc3ccccc3)C(C)C)sc2c2ccccc21 | 38 | 100 | -10
NC(=O)Cc1nc2ccccc2[nH]1 | -5 | 101 | /
Cc1nc(Cc2nnc(SCc3cn4cccc(C)c4n3)o2)cs1 | 1 | 100 | 6
COc1cc(/C=N/NC(N)=O)cc(Br)c1OC | 4 | 106 | -8
CCOc1ccc(C(CNC(=O)C(CC)c2ccccc2)N2CCOCC2)cc1OC (configuration not stated) | -3 | 104 | -24
O=C(CC1SC(=O)NC1=O)Nc1ccccc1NC(=O)CC1SC(=O)NC1=O (configuration not stated) | -7 | 102 | -15
O=C(CC1OCCN(Cc2ccccc2)C1=O)Nc1ccc(Br)cc1Br (configuration not stated) | -1 | 104 | -22
CC1CC(C)(C)N(C=O)c2ccccc21 (configuration not stated) | -19 | 99 | -38
CC(OC(=O)/C=C/c1ccco1)C(=O)Nc1cccc(C(F)(F)F)c1 (configuration not stated) | -1 | 114 | -13

Compound activity (PubChem)
